Screening data as filed in PubChem BioAssay.
Only some compounds are listed: those with a hit (about 3.6% of all), similar ones and a draw of the others.
mHTT-CaM PPI inh = mutant huntingtin-calmodulin interaction inhibitors – biochemical, AlphaScreen, primary screen | P42858 | AlphaScreen His-mHTT/GST-CaM binding, luminescence | inhibition, % at 15 µM | 3.6% of 190,000 active
Pf apPOL block = Pf-apPOL inhibitors, biochemical, fluorescence; Recombinant Pf-apPOL, molecular beacon fluorescence, 1.5 h; inhibition, % at 10 µM; Plasmodium falciparum apicoplast DNA polymerase (apPOL); AID 1794808, 2022; 0.25% of 210,000 active
Hits are given with their value; – = inactive; · = no result shown. No stated cut-off is given here; in the data, active means inhibition above about 50%; inactive means the rest.

SMILES | mHTT-CaM PPI inh | Pf apPOL block
O=C(Nc1ccc(Cl)c(Cl)c1)c1cc(S(=O)(=O)NC2CCCC2)ccc1F | 93 | –
COc1cc(C(=O)Nc2c3c(nn2-c2cccc(C)c2)CSC3)c([N+](=O)[O-])cc1OC | – | –
CCC(=O)NCc1nc2c(n1CC)CN(C(=O)c1ccc(F)cc1)CC2 | – | –
O=C(CSc1nc2sc3c(c2c(=O)[nH]1)CCCC3)N1CCOCC1 | – | –
O=C(NCCOc1ccccc1-c1ccccc1)c1ccco1 | – | –
CC(Oc1cccc(Cl)c1)C(=O)N1CCN(c2ccc([N+](=O)[O-])cc2)CC1 (stereo unspecified) | – | –
CC(C)(C)N=C1Nc2ccccc2CNC12CCN(C(=O)Cc1ccccc1)C2 (stereo unspecified) | – | –
COc1ccc(C(=O)N2CCC(CCOc3ccccc3)CC2)c(C)c1 | 60 | –
O=S1(=O)c2ccc(N3CCCC3)cc2Oc2ccccc2CN1Cc1cn(Cc2ccc(Cl)cc2)nn1 | – | –
COc1ccc2c(c1)N1CCN(Cc3ccc(F)cc3)CC1C(C(=O)NC1CC1)C2 (stereo unspecified) | 93 | –
COc1cc(O)c(CN2CCCC(C)C2)c2oc(-c3ccccc3)cc(=O)c12 (stereo unspecified) | – | –
CCNC(=O)C1CC(c2ccc(F)c(C)c2)CN(C(C)=O)C1 (stereo unspecified) | – | –
COc1cc(/C=C2/C(=O)ON=C2C)ccc1OCCc1ccccc1 | – | –
c1ccc2c(c1)nnn2CCSCCn1nnc2ccccc21 | – | –
O=C(Cc1cc(-c2ccc3c(c2)OCCO3)on1)N1CCN(c2ccccc2F)CC1 | – | –
CC1=NN(c2ccc(Cl)c(Cl)c2)C(=O)/C1=C/c1ccc(Br)cc1 | – | –
Cc1nc(Nc2ccc(F)cn2)sc1C(=O)N1CCN(c2ccc(F)cc2)CC1 | 84 | –
Cc1ccc(-c2cc(COC(=O)c3cnc4ccccc4n3)no2)cc1 | – | –
Cc1cc(OCC(O)CNC(C)c2ccccc2)ccc1Cl (stereo unspecified) | 100 | –
O=C(c1cc2ccccc2[nH]1)N1CCN(Cc2csc(-c3ccccc3)n2)CC1 | 66.5 | –
COc1ccc(Cl)cc1N1CCN(C(=O)c2cccc(C)c2)C(C)C1=O (stereo unspecified) | – | –
O=C(Cc1ccccc1)Nc1ccc(Cl)c(-c2nc3ncccc3o2)c1 | – | –
Cc1nc(C)c(Cc2ccccc2)c(N2CCN(C(=O)c3ccccc3F)CC2)n1 | – | –
COc1ccc(C2=NOC(C(=O)N(C)Cc3ccccc3)C2)cc1OC (stereo unspecified) | – | –
Cc1ccc2c(c1)/C(=C/c1ccc3c(c1)OCO3)c1cccnc1-2 | 52 | –
SMILES | mHTT-CaM PPI inh | Pf apPOL block
CN(C)c1ccc(/C=C2\N=C(c3cccc([N+](=O)[O-])c3)OC2=O)cc1 | – | 97
Cn1nc(COc2ccc(F)cc2)c2c1CCN(C(=O)Nc1ccc(F)c(Cl)c1)C2 | 55 | –
COCCn1cc2c3c(cccc31)CN(C(=O)COc1ccc(F)cc1)CC2 | 56 | –
O=C1/C(=C/c2ccccc2F)Sc2ccccc21 | 58 | –
Cc1ccc(C2=NN(C(=O)CN3CCOCC3)C(c3ccccc3)C2)cc1C (stereo unspecified) | 52 | –
CCCC(=O)Nc1nc2n(n1)C(c1ccccc1)C=C(c1ccccc1)N2 (stereo unspecified) | – | –
COc1ccc(C(=O)Nc2nnc(C3CC(=O)N(c4ccc(F)cc4)C3)o2)cc1OC (stereo unspecified) | 54.2 | –
Cc1ccccc1C(=O)N1CCC(c2nc(C(=O)N3CCOCC3)c(C)o2)CC1 | – | –
O=C(Cc1nc(-c2ccccc2)n[nH]1)Nc1ccc(F)cc1 | – | –
COc1ccc(CCNc2oc(COc3ccccc3C)nc2C#N)cc1 | 52 | –
O=C1/C(=C/c2c[nH]c3ccccc23)CC/C1=C\c1c[nH]c2ccccc12 | 98.0 | –
Cc1ccnc(SC2CC(=O)N(c3ccc(Cl)c(Cl)c3)C2=O)n1 (stereo unspecified) | – | –
COc1ccccc1-c1nc(C2CCN(C(=O)c3nn(C)c4ccccc34)CC2)no1 | – | –
O=C(O)CNC(=O)c1cccc(Br)c1 | – | –
O=C(NCc1csc(C2CCN(C(=O)c3cccc(F)c3)CC2)n1)C1CC1 | – | –
CN1CCN(C(=O)c2csc(N3CCN(c4ccccc4F)CC3)n2)CC1 | – | –
CN(CCCNC(=O)CC1CCN(C(=O)c2ccccc2)CC1)Cc1ccccc1 | – | –
COCCCNc1ccc(-c2nc(-c3ccc(C)cc3)no2)cn1 | – | –
CC(C)CN1COc2ccc3c(=O)c(-c4ccccc4)coc3c2C1 | – | –
CCOc1cc(/C=C2\SC(=N)N(c3nonc3N)C2=O)ccc1O | – | 51.8
O=S(=O)(c1ccccc1)N1CCN(S(=O)(=O)c2ccccc2)C1 | – | –
COC(=O)C1=C(N)Oc2c(oc(CO)cc2=O)C1c1ccc(Cl)cc1 (stereo unspecified) | – | –
COc1ccccc1NC(=O)CN(C)S(=O)(=O)c1ccc2[nH]c3c(c2c1)CCCC3 | – | –
Clc1cccc(C2Oc3ccccc3C3CC(c4ccccc4)=NN32)c1 (stereo unspecified) | – | ·
